# From PubChem BioAssay (NCATS)
# Records with an inconclusive call do not appear. Unmarked numbers belong to inactive results. Activity calls are given as the source filed them. The call rests on the fitted dose curve; in most records, active means well fitted cell-killing curve with a large enough effect; inconclusive means small, poorly fitted or top-dose-only effect, or effect the other way; inactive means flat fitted curve, though single readings scatter.
# Assay: Cell Viability - LYMP2-003 (AID 965);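 further: cells exposed to compounds for 24 h before reading; nearly all actives have a fitted effect of over 50% in size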;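 on activity change, negative = cytotoxicity: 0% = DMSO only and full effect = 92 µM tetraoctylammonium bromide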
# Conditions: LYMP2-003 lymphoblastoid cell viability; series mostly up to 92.2 µM; activity change, negative = cytotoxicity: at the top concentration
# Text: NIH Chemical Genomics Center [NCGC]
# NIH Molecular Libraries Screening Centers Network [MLSCN]
# National Institutes of Environmental Health Sciences [NIEHS]
# National Toxicology Program [NTP]
# We have developed a 1536-well cell-based assay for quantitative high throughput screening (qHTS) against a number of cell lines to determine in vitro cytotoxicity of small molecules. This particular assay uses a human lymphoblastoid cell line (LYMP2-003) purchased from Coriell Institute for Medical Research.
# NCGC Assay Protocol Summary:
# The CellTiter-Glo luminescent cell viability assay (Promega) is a homogeneous method to measure the number of viable cells in culture. The end point readout of this assay is based on quantitation of intracellular ATP, an indicator of metabolic activity, using the luciferase reaction. Luciferase catalyzes the oxidation of beetle Luciferin to oxyluciferin and light in the presence of ATP. The luminescent signal is proportional to amount of ATP present.
# Using the CellTiter-Glo luminescent cell viability assay, the amount of cellular ATP was measured in the lymphoblastoid cell line with complete culture medium following compound treatment for 24 hours. The assay was performed in opaque white Kalypsys 1536-well plates. In the screen, tetraoctylammonium bromide was used as positive control. Library compounds were measured for their ability to cause acute toxicity in the cell line, as reflected by a decrease in intracellular ATP levels, in a concentration-dependent manner. […] AC50 values were determined from concentration-response data modeled with the standard Hill equation.
# qHTS protocol for CellTiter Glo lymphoblastoid cellular assay
# [Step] [Parameter] [Value] [Description]
# 1. Reagent; 5 uL; 2500 lymphoblastoid cells/well
# 2. Time; 5 hr; 37 C incubation
# 4. Controls; 23 nL; Tetraoctylammonium bromide 6.4pM to 92 uM
# 5. Time; 24 hr; 37 C incubation
# 6. Reagent; 5 uL; CellTiter Glo reagent
# 7. Time; 30 min; Room Temperature
# 8. Detection; Luminescence; Viewlux plate reader
# Keywords: cell viability, cytotoxicity, lymphoblastoid cell line, luminescence, NTPHTS, NTPHTS_NCGC, NIEHS, DSSTox, MLSMR, MLSCN, NIH Roadmap, qHTS, NCGC
# Potency means the concentration at half of the fitted maximal effect.
Compound,"activity change, negative = cytotoxicity [%]",Potency
Cc1ccnc2c1NC(=O)c1cccnc1N2C1CC1,-2.69,
N=C(N)c1ccc(OCCCCCOc2ccc(C(=N)N)cc2)cc1,-9.68,
CC1=NN(c2ccccc2)C(=O)C1,13.5,
C[C@]12C=CC(=O)C=C1CC[C@@H]1[C@@H]2C(=O)C[C@@]2(C)[C@H]1CC[C@]2(O)C(=O)CO,8.35,
Cc1cc(NS(=O)(=O)c2ccc(N)cc2)no1,19.8,
CCc1cc(C(N)=S)ccn1,6.66,
Cc1ncc([N+](=O)[O-])n1CCO,10.1,
Cc1noc(NS(=O)(=O)c2ccc(N)cc2)c1C,5.17,
O=C(O)c1cc(=O)[nH]c(=O)[nH]1,12.4,
COc1ccc2cc3[n+](cc2c1OC)CCc1cc2c(cc1-3)OCO2,-26.5,
O=C(N[C@H](CO)[C@H](O)c1ccc([N+](=O)[O-])cc1)C(Cl)Cl,9.64,
Cc1nnc(NS(=O)(=O)c2ccc(N)cc2)s1,7.22,
CN(C)c1ccc(C(=C2C=CC(=[N+](C)C)C=C2)c2ccc(N(C)C)cc2)cc1,,3.16 µM (active)
NC(N)=NC(N)=NCCc1ccccc1,-11,
NNC(=O)c1ccncc1,29.8,
